Assay results as given in PubChem BioAssay (NCATS).
Records with an inconclusive call do not appear. The source made the active and inactive calls. Unless noted, calls come from the whole dose curve; as a rule, active = well fitted curve in the direction sought with a large enough effect; inconclusive = small, poorly fitted or top-dose-only effect, or another doubt; inactive = no such curve, though single readings can be large; an effect the other way counts as inactive or inconclusive.

Experiments:
[1] = qHTS drug screen for cell cycle checkpoint inhibitors in PARPi-resistant BRCA-mutant ovarian cancer cell lines. (AID 1963452; calls by dose curve); settings: PEO1/OlaR viability, CellTiter-Glo luminescence, 96 h, stronger effect = lower value
Procedure, shortened: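 PEO1, PEO4 and PEO1/OlaR ovarian cancer cells, 600 per well, exposed 96 h at 37C to a dilution series. Viability read by CellTiter-Glo luminescence, normalized to DMSO and empty wells; activity summarized as Z-AUC.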

[2] = test system: Zika virus NS2B-NS3 protease (unlinked complex); assay: Primary screen GU Rhodamine qHTS for Zika virus inhibitors: Unlinked NS2B-NS3 protease assay (AID 1347159); settings: Recombinant ZIKV NS2B-NS3 protease, Rhodamine110 substrate fluorescence; series mostly up to 107 µM; note: % is set by controls: 0 for no effect and ±100 for the full control effect; nearly all actives have a fitted effect of over 60% in size
Procedure, shortened: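 Noncovalent NS2B hydrophilic domain/NS3 protease complex (25 nM final) in 10 mM Tris-HCl pH 8.0, 0.01% Tween 20, preincubated 15 min with compounds (up to 114 microM), then 1.5 microM Rhodamine110 substrate. Fluorescence change over 15 min fitted to 4-parameter Hill.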

[3] = target: Cytochrome P450 2D6 (Homo sapiens) (UniProt P10635); assay: Cytochrome P450 family 2 subfamily D member 6 (CYP2D6) small molecule antagonists: luciferase biochemical (cell-free) qHTS assay (AID 1645840; active = well fitted curve in the direction sought with a large enough effect in the repeat runs; an effect the other way counts as inactive or inconclusive; note: nearly all actives have a fitted effect of over 55% in size; note: potency is the fitted concentration of half-maximal effect; for activity change, negative = inhibition: % is set by controls: 0 for no effect and ±100 for the full control effect); settings: P450-Glo CYP2D6 enzyme, luciferin luminescence, 1 h; series mostly up to 57.4 µM
Procedure, shortened: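 P450-Glo luminescent screen: recombinant CYP2D6 enzyme–proluciferin substrate mix preincubated with compound 10 min at room temperature, then NADPH regeneration added for 1 h at room temperature. Detection reagent added for 20 min; luciferin light read as relative luminescence units.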

[4] = test system: CRL-7250; assay: Cytotoxic Profiling of Annotated Libraries Using Quantitative High-Throughput Screening (AID 1296008); settings: Five cell lines viability, CellTiter-Glo ATP luminescence, 48-72 h; max response: stronger effect = lower value; note: nearly all actives have a fitted effect of over 60% in size; note: potency is the fitted concentration of half-maximal effect; for max response: % is set by controls: 0 for no effect and ±100 for the full control effect
Procedure, shortened: (§1)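 Cells exposed to compounds for 48 or 72 hr at 37 degrees Celsius. Viability read as ATP-coupled luminescence with CellTiter-Glo after 10 min at room temperature.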

[5] = test system: KB-3-1; assay: as above; settings: Five cell lines viability, CellTiter-Glo ATP luminescence, 48-72 h; max response: stronger effect = lower value
Procedure, shortened: as §1

[6] = test system: HeLa; assay: Primary qHTS to identify gynecologic anti-cancer compounds using libraries of approved drugs and bioactive compounds (AID 1345084); settings: Gynecologic cancer cell panel viability, ATPlite luminescence, 48 h; series mostly up to 57.5 µM; note: nearly all actives have a fitted effect of over 55% in size; note: potency is the fitted concentration of half-maximal effect; for activity change, negative = cytotoxicity: % is set by controls: 0 for no effect and ±100 for the full control effect
Procedure, shortened: (§2)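 48 h compound exposure at 37 C, 5% CO2; five-point qHTS. ATPlite luminescence readout of cell ATP.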

[7] = test system: SKOV3; assay: as above; settings: Gynecologic cancer cell panel viability, ATPlite luminescence, 48 h; series mostly up to 57.5 µM
Procedure, shortened: as §2

[8] = target: Cytochrome P450 2C9 (Homo sapiens) (UniProt P11712); assay: Cytochrome P450 family 2 subfamily C member 9 (CYP2C9) small molecule antagonists: luciferase biochemical (cell-free) qHTS assay (AID 1645842; active = well fitted curve in the direction sought with a large enough effect in the repeat runs; an effect the other way counts as inactive or inconclusive; note: nearly all actives have a fitted effect of over 55% in size; note: potency is the fitted concentration of half-maximal effect); settings: P450-Glo CYP2C9 enzyme assay, luciferin luminescence; series mostly up to 57.4 µM
Procedure, shortened: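 Luminescence, after 20 min with luciferin detection reagent, reflected CYP2C9 turnover during a 1 h NADPH-driven reaction at 37C. Enzyme-substrate mix contained 0.4% bovine serum albumin and was preincubated with compound 10 min at room temperature.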

[9] = test system: HACAT; assay: qHTS assay to identify novel small-molecules to repurpose for Merkel cell carcinoma treatment (AID 1296009); settings: MCC and control cell lines, CellTiter-Glo viability, 72 h; at 44.8 µM (top of the series) unless noted; note: nearly all actives have a fitted effect of over 60% in size
Procedure, shortened: (§3)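 Cells were incubated with compound for 72 hr at 37 degree celsius before CellTiter-Glo addition. Luminescence was normalized with no-cell wells as full cytotoxicity and DMSO as baseline.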

[10] = test system: NIH3T3; assay: as above; settings: MCC and control cell lines, CellTiter-Glo viability, 72 h; at 44.8 µM (top of the series) unless noted
Procedure, shortened: as §3

[11] = P-glycoprotein substrates identified in KB-8-5-11 adenocarcinoma cell line, qHTS therapeutic library screen (AID 1346987); settings: KB-8-5-11 (P-gp overexpressing) viability, CellTiter-Glo, 72 h; series mostly up to 44.5 µM; note: nearly all actives have a fitted effect of over 65% in size; note: potency is the fitted concentration of half-maximal effect; for activity change, negative = cytotoxicity: % is set by controls: 0 for no effect and ±100 for the full control effect
Procedure, shortened: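 KB-8-5-11: colchicine-selected sub-line of KB-3-1 over-expressing P-gp; assay medium lacked colchicine. 72 h drug exposure at 37 degree C, CellTiter-Glo.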

[12] = Primary qHTS for inhibitors of nuclear receptor binding SET domain protein 2 (NSD2) in an isogenic RCH-ACV NSD2 p.E1099K mutant (9B) (AID 1645876); settings: RCH-ACV NSD2 E1099K (9B) viability, CellTiter-Glo, 72 h; series mostly up to 44.9 µM; note: nearly all actives have a fitted effect of over 70% in size; note: potency is the fitted concentration of half-maximal effect
[13] = Primary qHTS for inhibitors of nuclear receptor binding SET domain protein 2 (NSD2) in an RCH-ACV wild type WT cells (2C) (AID 1645877); settings: RCH-ACV (leukaemia line) NSD2 WT (2C) viability, CellTiter-Glo, 72 h; series mostly up to 44.9 µM; note: nearly all actives have a fitted effect of over 70% in size; note: potency is the fitted concentration of half-maximal effect
[14] = target: Catechol O-methyltransferase (Homo sapiens) (UniProt P21964); assay: Confirmatory Screen for Target Class Profiling of Small Molecule Inhibitors of Methyltransferases (AID 1745852); settings: MTase-Glo luminescence, SAH detection, recombinant enzyme; measured here: COMT max response; stronger effect = lower value
[15] = target: Guanidinoacetate N-methyltransferase (Homo sapiens) (UniProt Q14353); assay: as above; settings: MTase-Glo luminescence, SAH detection, recombinant enzyme; activity change, negative = inhibition: at 57.3 µM (top of the series) unless noted; series mostly up to 57.3 µM
[16] = target: Nicotinamide N-methyltransferase (Homo sapiens) (UniProt P40261); assay: as above; settings: MTase-Glo luminescence, SAH detection, recombinant enzyme; measured here: NNMT max response; stronger effect = lower value
[17] = target: Phenylethanolamine N-methyltransferase (Homo sapiens) (UniProt P11086); assay: as above; settings: MTase-Glo luminescence, SAH detection, recombinant enzyme; measured here: PNMT max response; stronger effect = lower value
[18] = P-glycoprotein substrates identified in KB-3-1 adenocarcinoma cell line, qHTS therapeutic library screen (AID 1346986); settings: KB-3-1 parental cells viability, CellTiter-Glo, 72 h; series mostly up to 93.4 µM; note: nearly all actives have a fitted effect of over 60% in size
Procedure, shortened: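 Compounds were tested in dose-response against KB-3-1 and KB-8-5-11 cells at 37 degree C for 72 h, and viability was measured by luminescence. AC50 values came from curve fitting with class-based activity calls.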

Cytochrome P450 2C9 (Homo sapiens), sequence (P11712 whole entry, looked up): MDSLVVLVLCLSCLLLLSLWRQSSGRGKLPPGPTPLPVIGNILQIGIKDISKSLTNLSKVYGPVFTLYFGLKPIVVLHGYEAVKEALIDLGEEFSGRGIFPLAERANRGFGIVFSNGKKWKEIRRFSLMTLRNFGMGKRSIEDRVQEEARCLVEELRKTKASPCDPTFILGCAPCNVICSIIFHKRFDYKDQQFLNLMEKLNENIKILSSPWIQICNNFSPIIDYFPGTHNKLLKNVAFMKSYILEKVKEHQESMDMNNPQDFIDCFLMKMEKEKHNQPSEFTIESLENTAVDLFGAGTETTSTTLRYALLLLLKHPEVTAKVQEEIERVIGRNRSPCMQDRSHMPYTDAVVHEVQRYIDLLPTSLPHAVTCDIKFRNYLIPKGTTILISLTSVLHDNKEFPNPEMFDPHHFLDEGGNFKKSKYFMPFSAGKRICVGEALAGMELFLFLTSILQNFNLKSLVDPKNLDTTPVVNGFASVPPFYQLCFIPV
Cytochrome P450 2D6 (Homo sapiens), sequence (P10635 whole entry, looked up): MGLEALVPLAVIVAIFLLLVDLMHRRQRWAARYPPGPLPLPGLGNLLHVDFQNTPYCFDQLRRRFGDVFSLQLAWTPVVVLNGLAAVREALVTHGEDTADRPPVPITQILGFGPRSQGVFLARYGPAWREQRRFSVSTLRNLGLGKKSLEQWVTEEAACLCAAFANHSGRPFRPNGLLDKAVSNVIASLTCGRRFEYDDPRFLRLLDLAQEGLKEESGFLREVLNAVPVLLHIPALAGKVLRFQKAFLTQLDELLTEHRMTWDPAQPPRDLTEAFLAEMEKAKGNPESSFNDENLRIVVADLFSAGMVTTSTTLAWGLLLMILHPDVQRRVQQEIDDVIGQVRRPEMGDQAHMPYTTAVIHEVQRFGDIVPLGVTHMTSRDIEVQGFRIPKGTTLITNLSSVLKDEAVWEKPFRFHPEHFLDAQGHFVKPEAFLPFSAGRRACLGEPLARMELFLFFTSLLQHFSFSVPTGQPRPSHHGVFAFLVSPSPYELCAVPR
Catechol O-methyltransferase (Homo sapiens), sequence (P21964 whole entry, looked up): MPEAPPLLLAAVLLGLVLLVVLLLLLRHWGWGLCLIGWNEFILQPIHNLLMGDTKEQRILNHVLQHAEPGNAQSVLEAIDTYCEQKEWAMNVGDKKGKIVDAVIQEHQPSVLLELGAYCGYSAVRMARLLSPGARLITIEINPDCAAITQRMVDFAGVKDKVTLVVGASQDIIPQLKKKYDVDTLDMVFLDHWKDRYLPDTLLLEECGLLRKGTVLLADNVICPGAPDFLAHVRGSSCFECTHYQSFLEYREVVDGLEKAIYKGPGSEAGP
Nicotinamide N-methyltransferase (Homo sapiens), sequence (P40261 whole entry, looked up): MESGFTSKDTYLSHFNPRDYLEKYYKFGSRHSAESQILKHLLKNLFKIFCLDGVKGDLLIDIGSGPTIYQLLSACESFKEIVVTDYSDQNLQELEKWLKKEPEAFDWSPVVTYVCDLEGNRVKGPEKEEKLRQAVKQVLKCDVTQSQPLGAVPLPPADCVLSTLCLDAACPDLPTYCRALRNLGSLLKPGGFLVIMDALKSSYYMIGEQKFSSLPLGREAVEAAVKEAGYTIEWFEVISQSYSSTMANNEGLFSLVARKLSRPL
Phenylethanolamine N-methyltransferase (Homo sapiens), sequence (P11086 whole entry, looked up): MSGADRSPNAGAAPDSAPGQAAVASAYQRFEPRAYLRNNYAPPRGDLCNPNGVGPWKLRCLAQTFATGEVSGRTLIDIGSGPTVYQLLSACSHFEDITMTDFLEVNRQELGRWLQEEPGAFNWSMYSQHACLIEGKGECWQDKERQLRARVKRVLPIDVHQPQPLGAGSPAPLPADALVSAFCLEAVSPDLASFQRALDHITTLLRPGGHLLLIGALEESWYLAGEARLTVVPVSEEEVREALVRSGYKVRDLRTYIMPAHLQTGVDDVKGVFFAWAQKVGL

COc1cc(C(=O)N2CC[C@@H](O)[C@@H](N)C2)cc2nc(-c3cc4ccccc4n3CC3CC3)n(C)c12
1.05: Z-AUC ([1]; measured here: PEO1 parental Z-AUC)
inactive: Z-AUC [1] 0.124
0.456: Z-AUC ([1]; measured here: PEO4 Z-AUC)

c1ccc(C2(c3ccccc3)OC[C@@H]([C@H]3CCCCN3)O2)cc1
inactive: Potency [2] | max response [4] -2.49% | max response [5] -9.58% | Potency [6] | Potency [7]
active: Potency [3] 849 nM

O=C(N1CCCCC1Cc1ccccc1)n1cc(-c2ccc(-c3ccccc3)cc2)nn1 (stereo unspecified)
inactive: Potency [2] | Potency [3] | max response [4] 2.49% | max response [5] -19% | outcome [9] | outcome [10] | Potency [7]
active: Potency [8] 2680 nM

CCC1CN2CCC3(C(=O)Nc4cccc(O)c43)C2CC1/C(=C/OC)C(=O)OC (stereo unspecified)
inactive: Potency [11] | Potency [2] | Potency [12] | Potency [13] | max response [4] -15.5% | max response [5] -16.6% | outcome [9] inactive [at 17.4 µM] | Potency [6] | Potency [7]

C=C1CC[C@H]2[C@@H](/C=C(\C)C(=O)[C@@]3(OC(C)=O)C[C@H](C)[C@H](OC(=O)c4ccccc4)[C@@H]3[C@H]1OC(C)=O)C2(C)C
inactive: Potency [11] | Potency [2] | max response [4] 1.55% | max response [5] 4.96% | Potency [6] | Potency [7]

COC1(C[S@@](=O)c2ccccc2)CCN(CCc2c[nH]c3ccc(F)cc23)CC1
inactive: Potency [11] | Potency [2] | Potency [8] | max response [4] 3.05% | max response [5] 6.86% | Potency [6] | Potency [7]
active: Potency [3] 2390 nM

Clc1ccc([C@]23CNC[C@H]2C3)cc1Cl
-7.01%: activity [16]
-90.8%: activity [17]
inactive: Potency [11] | Potency [2] | Potency [12] | Potency [13] | max response [4] -9.42% | max response [5] -2.06% | outcome [9] | Potency [6]
-0.0723%: activity [14]
2.99%: activity change, negative = inhibition [15]

CC(=O)O[C@H]1C[C@@H](C)O[C@H]2O[C@@H]3CC4CC[C@@H]5C(CC[C@]6(C)[C@@H](C7=CC(=O)OC7)CC[C@]56O)[C@@]4(C=O)C[C@H]3O[C@]21O (stereo partly specified)
active: Potency [11] 86.2 nM | Potency [12] 48.3 nM | Potency [13] 68.2 nM | Potency [4] 43.2 nM | Potency [5] 68.5 nM | Potency [6] 126 nM | Potency [7] 112 nM

O=C(C[C@@H]1NCCC[C@H]1O)Cn1cnc2ccccc2c1=O
inactive: Potency [2]
active: Potency [11] 259 nM | Potency [12] 129 nM | Potency [13] 145 nM | Potency [4] 231 nM | Potency [5] 259 nM | Potency [6] 1780 nM

CC(O)(c1ccccc1)C(Cc1ccc(Cl)cc1)n1cncn1 (stereo unspecified)
inactive: Potency [11] | Potency [2] | max response [4] 0.336% | max response [5] -4.41% | outcome [9] | Potency [6] | Potency [7]
active: Potency [8] 952 nM

O=S(=O)(c1ccccc1F)N1CCOc2c(N3CCNCC3)cccc21
active: Potency [8] 9520 nM
inactive: Potency [18] | Potency [11] | Potency [2] | Potency [3] | max response [4] 2.13% | outcome [5] | outcome [9] | Potency [6] | Potency [7]

C[C@H]1CN(CC[C@H](O)C2CCCCC2)CC[C@@]1(C)c1cccc(O)c1
inactive: Potency [11] | max response [4] 4.91% | max response [5] -5.46% | Potency [6] | Potency [7]
active: Potency [3] 5350 nM

CCOP(=O)(OCC)Oc1ccc2c(C)cc(=O)oc2c1
inactive: Potency [13] | max response [4] -4.98% | max response [5] -1.13% | Potency [7]

CC1(C)C(=O)N(c2ccc(C#N)c(C(F)(F)F)c2)C(=S)N1c1ccc(C(N)=O)c(F)c1
inactive: Potency [11] | Potency [12] | Potency [13] | max response [4] 4.24% | max response [5] -16.1% | outcome [9] | Potency [6] | Potency [7]
active: Potency [8] 19000 nM

C[C@@H]1CCC2[C@@H](C)C(=O)OC3O[C@@]4(C)CCC1[C@]32OO4 (stereo partly specified)
inactive: Potency [11] | Potency [2] | max response [4] -1.83% | max response [5] -7.11% | Potency [7]

CCCCCn1cc(C(=O)c2cccc3ccccc23)c2ccccc21
inactive: Potency [11] | Potency [3] | Potency [12] | Potency [13] | max response [5] -15.1% | Potency [6] | Potency [7]
active: Potency [8] 1510 nM | Potency [4] 18400 nM

C/C=C(\C)C(=O)OC1C2C3(C)CCC(OC4CC(OC)C(OC5OC(C)C(O)C(OC)C5O)C(C)O4)CC3CCC23OC32CCC(C(C)=O)C2(C)C1OC(=O)/C(C)=C/C (stereo unspecified)
inactive: activity change, negative = cytotoxicity [11] -5.07% [at 9.29 µM] | Potency [2] | activity change, negative = viability loss [12] -17.6% [at 9.23 µM] | activity change, negative = cell killing [13] -23.1% [at 9.23 µM] | max response [4] -2.9% | max response [5] -21.8% | outcome [9] inactive [at 9.27 µM] | activity change, negative = cytotoxicity [6] 13% [at 11.6 µM] | activity change, negative = cytotoxicity [7] -30.2% [at 11.6 µM]
